High-throughput results from PubChem.
Mcl1 Bid PPI: Mcl-1/Bid interaction inhibition; Q07820; TR-FRET Mcl-1/Bid-Dy647 peptide binding, 1536-well; inhibition, % at 21.7 µM; actives 0.97% (n = 220,000); AID 1021;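 active means compounds that cut the binding signal by more than half at the single screening dose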;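 further: His-tagged Mcl-1 with europium anti-His antibody binding Bid BH3 peptide; 0% = Mcl-1 plus peptide wells and 100% = peptide-only wells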
eIF4E 4G PPI: eIF4E/eIF4G interaction inhibition in translation initiation; inhibition, % at 21.7 µM; TR-FRET eIF4E-eIF4GI(517-606) binding, 2 h; actives 0.37% (n = 220,000);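 active means inhibition above about 30%, limit read from the data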;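 further: 0% = full FRET control wells and 100% = background wells lacking eIF4GI fragment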
Hck Nef HTS: inhibitors of human Hck kinase activated by Nef; Recombinant Hck-YEEI plus Nef, Z-Lyte FRET kinase assay; actives 0.68% (n = 220,000); P08631; inhibition, % at 20 µM; AID 463187;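 active means Hck-Nef kinase inhibition above about 50%, limit read from the data; inactive means inhibition below that limit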;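 further: 0% = DMSO with Hck plus Nef and 100% = Hck alone without Nef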
14-3-3 Bad PPI: disrupts binding of bovine 14-3-3 zeta to phospho-Bad peptide | inhibition, % at 21.7 µM | TR-FRET 14-3-3zeta/Dy647-pBad peptide displacement, 1 h | actives 0.71% (n = 220,000);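 active means inhibition above about 70%, limit read from the data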;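 further: 0% = full 14-3-3 plus peptide FRET controls and 100% = background without 14-3-3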
Mcl-1 Bim block: inhibitors of Bim-Mcl-1 interaction, human | Bead-based flow cytometry, Bim peptide-Mcl-1 binding | inhibition, % at 10 µM | actives 0.1% (n = 190,000) | Q07820; in the data active means inhibition above about 40%;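 further: 0% = no compound tracer wells and 100% = peptide blocker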
Mcl1-Noxa inh: disrupts binding of human Mcl-1 to Noxa peptide; actives 1.5% (n = 220,000); TR-FRET Mcl-1/Noxa peptide binding, 2 h; inhibition, % at 21.7 µM;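 active means compounds that cut the protein-peptide binding signal by more than 50% relative to plate controls in a single-dose test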;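 further: His-tagged Mcl-1 with rhodamine Noxa BH3 peptide and terbium anti-His antibody; 0% = Mcl-1 plus Noxa peptide wells and 100% = peptide-only wells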
Active calls of the source: *; / = no result shown; + = active, no number; [ ] = remark or other dose. Shown are actives, neighbours in structure and some others; about 3.5% of the full set was active somewhere.

SMILES	Mcl1 Bid PPI	eIF4E 4G PPI	Hck Nef HTS	14-3-3 Bad PPI	Mcl-1 Bim block	Mcl1-Noxa inh
CCOC(=O)c1c(N)sc(C(N)=O)c1C	-34	6	5	-7	2	18
COc1cc(CN2CCC(C(=O)N3CCCC(C)C3)CC2)cc(Br)c1O (stereo unspecified)	-8	15	1	79*	-3	20
CCCc1c(-c2ccc(O)cc2)nn(-c2ccc(O)cc2)c1-c1ccc(O)cc1	-12	-16	40	-2	/	26
COc1ccccc1OCCC(=O)OCC(=O)Nc1ccc(Br)cc1F	-18	0	18	-8	-1	3
CC1=CC2=NC(=O)/C(=C\c3cc(C)n(-c4ccccc4F)c3C)C(=N)N2O1	-25	-5	1	-26	-4	7
O=C(Cc1ccccc1)Nc1ccc(N2CCCCC2)cc1	-26	17	21	8	0	61*
Cc1ccc(S(=O)(=O)C/N=C(/NC(=S)N(c2ccccc2)c2ccccc2)c2ccccc2)cc1	-86	-1	-3	3	0	18
O=C(O)CCn1cc(/C=C\C(=O)c2ccc(Cl)cc2)c(-c2cccc(Br)c2)n1	58*	6	6	-4	-2	20
CN(C)C(=O)c1cn(N(C)c2ncc(C(F)(F)F)cc2Cl)c(=O)c2ccccc12	61*	14	1	51	-3	31
Cc1ccc2nc(-c3ccc(NC(=O)CN4C(=O)c5ccccc5C4=O)cc3)sc2c1	39	-5	6	15	-5	22
OC(COCc1ccc2c(c1)OCO2)CN1CCN(Cc2ccccc2)CC1 (stereo unspecified)	52*	-2	-25	79*	-3	23
COc1cccc(C(=O)N2C(C(=O)O)CSC2c2ccccc2Cl)c1 (stereo unspecified)	6	2	2	-8	-4	0
Cc1ccc(N=Nc2ccc(O)c(/C=N\NC(=O)c3ccc(N)cc3)c2)cc1C	-23	-25	34	85*[fluorescence artefact?]	-1	86*
CCOC(=O)C1CCN(CCC(=O)Nc2ccc(C)cc2)CC1	-42	-1	26	-10	0	-5
O=C(Nc1ccc(F)cc1)Nc1ccc(Oc2ncnc3cc(Cl)ccc23)nc1	92*	-9	30	5	/	-19
Cc1nn(CCO)c2nc(-c3cccs3)cc(C(F)(F)F)c12	-12	3	2	-3	7	5
O=C(O)c1ccc(N/N=C/c2cn(Cc3ccccc3F)c3ccccc23)cc1	-2	4	19	5	/	59*
Cc1c(C(=O)OCc2ccccc2)[nH]c2c1C(=O)CC(c1ccco1)C2 (stereo unspecified)	72*	15	10	1	-1	61*
CC1=Nc2cccc3cccc(c23)N1C	-38	27	20	7	-3	61*
Cn1cc(CN2C[C@]3(C)C[C@H]2CC(C)(C)C3)c(-c2ccc3c(c2)OCCO3)n1	-20	3	0	-5	50*	11
CCn1c(=O)c(=O)[nH]c2cc(C(=O)NC3CCCC3)ccc21	-10	0	-10	2	0	17
CCc1ccc(OCc2nnc(SCCN3CCOCC3)n2C)cc1	16	-5	1	85*	12	21
CC(=O)C1=C(C)NC(SCC(=O)c2ccc(F)cc2)=C(C#N)C1CC(C)C (stereo unspecified)	-16	1	6	-6	-9	52*
Cc1cccn2c(=O)c3cc(C#N)c(=O)n(CC4CCCO4)c3nc12 (stereo unspecified)	-25	9	+	17	-1	-6
CCOC(=O)c1c(-c2ccc(C)cc2)csc1NC(=O)/C(C#N)=C/c1ccc(O)c(OC)c1	28	12	7	15	-6	90*
SMILES	Mcl1 Bid PPI	eIF4E 4G PPI	Hck Nef HTS	14-3-3 Bad PPI	Mcl-1 Bim block	Mcl1-Noxa inh
COc1ccc(NC(=O)CSc2ncnc3c2sc2ccccc23)c(OC)c1	16	2	2	18	1	79*
O=C(Nc1ccc(C2=NCCN2)cc1)c1ccc(C(=O)Nc2ccc(C3=NCCN3)cc2)c([N+](=O)[O-])c1	34	3	-49	79*	/	67*
Oc1ccc(-c2nc3ccccc3s2)cc1	-19	2	47	1	/	17
CC(=O)N(C1=C(N2CCOCC2)C(=O)c2ccccc2C1=O)c1ccc(C(=O)O)cc1	-6	36*	6	0	/	-4
Cc1cccc(-n2c(SCC(=O)Nc3nnc(C)s3)nnc2-c2ccoc2C)c1	67*	10	-1	10	-8	-4
CC1Oc2ccccc2C=C1/C=N\NC(=O)c1cccnc1 (stereo unspecified)	-6	3	23	7	/	23
Cc1noc(C)c1COc1ccc(C(=O)OCC(=O)Nc2cccc(S(=O)(=O)N3CCOCC3)c2)cc1	-5	6	2	1	-3	11
O=C(CN1CCCN(Cc2ccc(F)cc2Cl)C1=O)NC1CCCC1	-3	-1	19	-10	-2	2
CCN(CC)c1ccc(NC(=O)CCCCCN2C(=O)c3ccccc3C2=O)cc1	-2	2	2	17	0	63*
N#C/C(=C\c1cccs1)C(=O)Nc1ccccn1	-10	0	16	-7	/	18
CCOC(=O)C1=C(O)c2ccccc2C(=O)/C1=C\c1ccc(CC)cc1	52*	6	0	0	0	85*
CCOc1ccccc1N1CCN(Cc2ccc(Br)s2)CC1	16	2	1	76*	-3	21
CCOc1ccc(NC(=O)CN2C(=O)CSC(C)C2=O)cc1 (stereo unspecified)	-12	-2	15	-3	-1	-11
COc1ccc(-c2csc(NC(=O)c3ccc(OCC(=O)N4CCOCC4)c(OC)c3)n2)cc1OC	-11	-2	3	-14	-3	9
Cc1ccc(NC(=O)CCC(=O)c2cccs2)cc1	-10	-2	-1	0	-5	12
O=C(NCc1ccco1)/C(=C\c1cccnc1)NC(=O)c1ccccc1F	-12	0	-2	2	0	9
O=C(CC12CC3CC(CC(C3)C1)C2)N1CCN(S(=O)(=O)c2cccs2)CC1	-26	6	3	-6	-3	-1
CCC(C)Nc1nc(-c2ccc3c(c2)NC(=O)CO3)cs1 (stereo unspecified)	21	11	0	81*	2	14
CCn1c(SCc2ccc(F)cc2)nnc1-c1nn(-c2ccccc2)ccc1=O	-27	0	-1	-1	1	5
CCc1cccc(C)c1NC(=S)N(CCN(C)C)C(C)c1ccco1 (stereo unspecified)	-85	-7	17	-2	/	9
CCCC1=NN(C(=O)Cc2ccc(OC)c(OC)c2)C(O)(C(F)(F)F)C1 (stereo unspecified)	-18	-6	4	-7	/	8
CN(CCCC[C@H](CNCc1ccc(-c2ccccc2)cc1)N1C[C@H](c2ccccc2)N(CCc2ccc(Cl)c(Cl)c2)C(=O)C1=O)Cc1ccc(-c2ccccc2)cc1	61*	2	-19	22	/	21
CCn1cc(C(c2ccccc2)C(C(C)=O)[N+](=O)[O-])c2ccccc21 (stereo unspecified)	-16	-4	0	-2	/	7
Cc1cc(C)n(-c2nc3ccccc3nc2Nc2ccc(CC(=O)O)cc2)n1	-19	-3	16	-5	0	4
